# Assay results taken from the supplement of paper PMC12819154, “High-throughput peptide-centric local stability assay extends protein–ligand identification to membrane proteins, tissues and bacteria” (Nature Structural & Molecular Biology, 2025).
# Compound: Nc1ncnc2c1ncn2[C@@H]1O[C@H](COP(=O)(O)OP(=O)(O)OP(=O)(O)O)[C@@H](O)[C@H]1O [adenosine 5'-triphosphate]
# Test: log2 fold change of tryptic peptide abundance, ligand vs vehicle (limited proteolysis) (log2 ratio); higher = more trypsin-susceptible (destabilized)
# Settings: ligand concentration: 5 mM; sample: E. coli desalted lysate; replicate design: treated before aliquoting
# Protocol: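 HT-PELSA: desalted E. coli K-12 BW25113 lysate (with 12 mM MgCl2) incubated with 5 mM ATP (pH 7) or water for 30 min at 25 C, then a 4 min trypsin pulse at 22 C. Peptides were quantified by DIA-MS (4 replicates). Value is the peptide log2 fold change (treated/control); negative = stabilized. Scale: negative = ligand-stabilized region.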
# UniProt P21599, sequence (P21599 whole entry): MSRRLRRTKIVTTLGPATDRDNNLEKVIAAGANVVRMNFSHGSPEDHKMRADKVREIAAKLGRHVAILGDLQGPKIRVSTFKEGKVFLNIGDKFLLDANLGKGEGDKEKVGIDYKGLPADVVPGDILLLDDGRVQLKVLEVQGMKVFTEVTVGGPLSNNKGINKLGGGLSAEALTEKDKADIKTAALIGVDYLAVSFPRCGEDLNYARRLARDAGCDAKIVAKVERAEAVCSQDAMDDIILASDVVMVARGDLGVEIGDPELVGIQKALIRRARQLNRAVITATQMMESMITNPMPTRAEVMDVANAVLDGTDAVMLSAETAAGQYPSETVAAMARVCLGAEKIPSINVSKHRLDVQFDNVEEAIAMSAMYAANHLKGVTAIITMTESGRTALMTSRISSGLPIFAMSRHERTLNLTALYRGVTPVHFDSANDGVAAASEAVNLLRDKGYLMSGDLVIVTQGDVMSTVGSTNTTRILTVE
# UniProt O43353, sequence (O43353 whole entry): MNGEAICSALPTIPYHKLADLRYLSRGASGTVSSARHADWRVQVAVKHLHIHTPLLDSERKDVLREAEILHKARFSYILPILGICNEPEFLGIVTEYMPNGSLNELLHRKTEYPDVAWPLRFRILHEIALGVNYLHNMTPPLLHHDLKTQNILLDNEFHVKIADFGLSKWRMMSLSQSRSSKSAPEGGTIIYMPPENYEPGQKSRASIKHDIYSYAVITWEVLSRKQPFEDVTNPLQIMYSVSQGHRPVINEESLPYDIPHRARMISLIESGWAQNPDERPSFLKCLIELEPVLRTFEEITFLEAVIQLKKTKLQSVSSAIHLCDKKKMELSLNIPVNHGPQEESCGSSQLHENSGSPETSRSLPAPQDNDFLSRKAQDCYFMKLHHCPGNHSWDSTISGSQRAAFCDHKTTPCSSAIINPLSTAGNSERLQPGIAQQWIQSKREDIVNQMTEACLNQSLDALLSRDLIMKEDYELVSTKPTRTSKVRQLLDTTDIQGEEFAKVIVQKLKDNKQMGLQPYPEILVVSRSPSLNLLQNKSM
# UniProt P04995, sequence (P04995 whole entry): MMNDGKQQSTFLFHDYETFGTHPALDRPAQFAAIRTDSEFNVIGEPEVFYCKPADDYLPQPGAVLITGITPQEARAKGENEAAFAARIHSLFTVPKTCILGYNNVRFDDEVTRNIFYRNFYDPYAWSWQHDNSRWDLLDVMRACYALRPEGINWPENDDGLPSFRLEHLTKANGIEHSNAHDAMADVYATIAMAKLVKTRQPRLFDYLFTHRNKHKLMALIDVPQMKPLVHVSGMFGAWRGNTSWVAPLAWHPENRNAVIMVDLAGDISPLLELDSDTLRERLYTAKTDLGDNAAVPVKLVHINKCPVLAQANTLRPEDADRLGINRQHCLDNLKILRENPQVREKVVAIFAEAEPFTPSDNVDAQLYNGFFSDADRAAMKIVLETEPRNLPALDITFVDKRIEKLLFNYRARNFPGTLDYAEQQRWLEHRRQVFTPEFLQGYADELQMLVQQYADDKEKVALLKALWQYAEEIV
# UniProt P37626, sequence (P37626 whole entry): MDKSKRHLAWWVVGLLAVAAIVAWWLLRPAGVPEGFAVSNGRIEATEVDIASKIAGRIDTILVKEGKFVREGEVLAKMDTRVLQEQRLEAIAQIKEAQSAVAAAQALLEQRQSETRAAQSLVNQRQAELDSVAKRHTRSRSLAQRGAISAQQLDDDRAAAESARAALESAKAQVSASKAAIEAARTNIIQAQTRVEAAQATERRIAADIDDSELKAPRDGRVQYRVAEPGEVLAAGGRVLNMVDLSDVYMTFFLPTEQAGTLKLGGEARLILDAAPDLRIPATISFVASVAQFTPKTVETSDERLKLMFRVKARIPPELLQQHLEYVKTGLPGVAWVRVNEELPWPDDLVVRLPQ
# UniProt P05055, sequence (P05055 whole entry): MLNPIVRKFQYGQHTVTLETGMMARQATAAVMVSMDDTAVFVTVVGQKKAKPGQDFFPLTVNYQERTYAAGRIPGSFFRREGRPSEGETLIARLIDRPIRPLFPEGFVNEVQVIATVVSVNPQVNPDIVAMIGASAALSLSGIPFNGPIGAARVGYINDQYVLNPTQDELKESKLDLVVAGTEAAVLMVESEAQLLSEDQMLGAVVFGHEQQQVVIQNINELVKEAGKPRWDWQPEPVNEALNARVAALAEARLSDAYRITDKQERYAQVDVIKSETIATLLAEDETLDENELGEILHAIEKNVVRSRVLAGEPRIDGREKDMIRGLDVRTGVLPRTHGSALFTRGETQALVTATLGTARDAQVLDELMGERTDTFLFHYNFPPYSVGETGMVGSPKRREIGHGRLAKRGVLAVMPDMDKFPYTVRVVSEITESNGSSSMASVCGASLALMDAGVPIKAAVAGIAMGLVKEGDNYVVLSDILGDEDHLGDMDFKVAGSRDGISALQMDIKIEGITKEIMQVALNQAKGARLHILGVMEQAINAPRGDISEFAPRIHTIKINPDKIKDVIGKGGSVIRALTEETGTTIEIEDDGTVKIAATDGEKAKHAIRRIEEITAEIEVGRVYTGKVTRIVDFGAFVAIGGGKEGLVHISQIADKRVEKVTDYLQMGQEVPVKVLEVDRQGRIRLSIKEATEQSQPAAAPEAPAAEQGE
# UniProt P00393, sequence (P00393 whole entry): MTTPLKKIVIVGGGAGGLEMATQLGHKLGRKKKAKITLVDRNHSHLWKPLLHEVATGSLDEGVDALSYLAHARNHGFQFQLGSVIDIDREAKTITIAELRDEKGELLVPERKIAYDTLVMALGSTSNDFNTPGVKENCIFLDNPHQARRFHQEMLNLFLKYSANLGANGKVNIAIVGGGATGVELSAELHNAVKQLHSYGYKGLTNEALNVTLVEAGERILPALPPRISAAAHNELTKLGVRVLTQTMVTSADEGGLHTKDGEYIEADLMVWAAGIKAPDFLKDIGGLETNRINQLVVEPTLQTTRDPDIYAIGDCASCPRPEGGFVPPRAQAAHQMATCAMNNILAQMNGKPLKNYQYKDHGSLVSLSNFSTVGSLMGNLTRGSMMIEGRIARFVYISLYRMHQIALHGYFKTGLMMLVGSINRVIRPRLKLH
# UniProt P55263, sequence (P55263 whole entry, looked up): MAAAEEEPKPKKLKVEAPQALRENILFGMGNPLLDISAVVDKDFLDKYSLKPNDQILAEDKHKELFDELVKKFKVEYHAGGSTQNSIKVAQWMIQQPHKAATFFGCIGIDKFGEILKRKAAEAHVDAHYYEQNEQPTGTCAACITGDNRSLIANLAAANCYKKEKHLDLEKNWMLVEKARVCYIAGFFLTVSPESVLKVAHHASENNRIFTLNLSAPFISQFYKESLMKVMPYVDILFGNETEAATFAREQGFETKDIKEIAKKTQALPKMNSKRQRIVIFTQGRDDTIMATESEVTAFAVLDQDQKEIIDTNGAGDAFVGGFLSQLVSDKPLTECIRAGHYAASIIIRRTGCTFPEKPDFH
# UniProt P42680, sequence (P42680 whole entry): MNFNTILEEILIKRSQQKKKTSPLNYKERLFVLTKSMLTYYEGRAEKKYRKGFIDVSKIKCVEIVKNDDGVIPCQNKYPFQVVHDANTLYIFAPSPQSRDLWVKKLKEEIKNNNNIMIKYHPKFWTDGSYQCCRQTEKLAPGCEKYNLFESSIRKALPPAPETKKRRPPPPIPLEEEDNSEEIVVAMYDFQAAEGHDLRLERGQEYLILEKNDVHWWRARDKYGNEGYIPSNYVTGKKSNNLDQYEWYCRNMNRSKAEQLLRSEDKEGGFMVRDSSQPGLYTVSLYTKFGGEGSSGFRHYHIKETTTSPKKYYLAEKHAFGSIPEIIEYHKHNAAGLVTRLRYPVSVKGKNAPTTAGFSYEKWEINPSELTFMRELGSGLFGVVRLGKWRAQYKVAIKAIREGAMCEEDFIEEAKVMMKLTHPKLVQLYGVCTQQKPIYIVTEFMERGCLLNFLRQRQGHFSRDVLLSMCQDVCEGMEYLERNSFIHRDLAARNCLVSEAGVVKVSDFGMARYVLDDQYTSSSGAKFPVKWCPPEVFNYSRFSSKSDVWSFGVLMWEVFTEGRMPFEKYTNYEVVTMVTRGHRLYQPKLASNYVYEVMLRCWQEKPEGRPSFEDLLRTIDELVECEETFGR
# UniProt P37908, sequence (P37908 whole entry): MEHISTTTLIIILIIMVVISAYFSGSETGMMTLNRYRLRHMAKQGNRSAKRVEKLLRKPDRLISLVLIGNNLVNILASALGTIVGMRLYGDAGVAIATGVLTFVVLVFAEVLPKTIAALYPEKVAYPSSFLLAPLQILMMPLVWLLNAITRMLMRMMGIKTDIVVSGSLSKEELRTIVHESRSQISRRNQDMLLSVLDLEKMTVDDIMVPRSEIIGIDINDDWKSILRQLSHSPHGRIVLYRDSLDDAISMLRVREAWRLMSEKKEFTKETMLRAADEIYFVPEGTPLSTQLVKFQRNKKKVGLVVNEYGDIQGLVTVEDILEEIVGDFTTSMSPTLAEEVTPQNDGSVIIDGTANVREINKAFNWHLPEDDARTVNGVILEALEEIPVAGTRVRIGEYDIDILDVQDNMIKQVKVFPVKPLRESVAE
row,Target,log2 fold change
1,"UniProt P05055 (peptide sequence: GDISEFAPR, peptide start residue: 546)",-0.643
2,"UniProt P00393 (peptide sequence: ISAAAHNELTK, peptide start residue: 228)",-0.559
3,"UniProt P21599 (peptide sequence: VLEVQGMK, peptide start residue: 138)",-1
4,"UniProt P04995 (peptide sequence: TDLGDNAAVPVK, peptide start residue: 288)",0.472
5,"UniProt P37908 (peptide sequence: RNQDMLLSVLDLEK, peptide start residue: 188)",-2.2
6,"UniProt P37626 (peptide sequence: TVETSDER, peptide start residue: 297)",0.336

# Compound: Cc1nc(Nc2ncc(C(=O)Nc3c(C)cccc3Cl)s2)cc(N2CCN(CCO)CC2)n1 [dasatinib]
# Test: as above
# Settings: ligand concentration: 5 uM; sample: K562 cleared lysate
row,Target,log2 fold change
1,"TEC (peptide sequence: GCLLNFLR, peptide start residue: 448) (UniProt P42680)",-2.98
2,"ADK (peptide sequence: TGCTFPEKPDFH, peptide start residue: 351) (UniProt P55263)",-0.858
3,"RIPK2 (peptide sequence: KTEYPDVAWPLR, peptide start residue: 110) (UniProt O43353)",-1.34
